# The list is not random: actives were taken first. Their share in the collection is about 17%.
# TDP1 block: blocks human tyrosyl-DNA phosphodiesterase 1; recombinant TDP1, AlphaScreen DNA substrate cleavage; Q9NUW8; 350,000 tested, 0.28% active; AID 485290; Potency, µM (top dose mostly 130 µM), most hits filed as inhibitors; also: nearly all actives have a fitted effect of over 40% in size
#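 Compounds were preincubated with Tdp1 (1 nM final) for 15 min at room temperature before substrate (15 nM final) started a 5 min reaction; beads (10 ug/ml final) were then added for 10 min before AlphaScreen detection.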
# TDP1 cell noCPT: qHTS for Inhibitors of human tyrosyl-DNA phosphodiesterase 1 (TDP1): qHTS in cells in absence of CPT; AID 686978, 2013; Potency, µM (top dose mostly 46.2 µM), actives largely listed as inhibitors; 420,000 tested, 15% active; DT40 Tdp1-/- hTDP1 cells, no CPT, ATP luminescence, 48 h; also: nearly all actives have a fitted effect of over 55% in size
#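 Readout: luminescence from CellTiter-Glo after 30 min in the dark at RT. Cells: DT40 Tdp1-/- with stable hTDP1, 400/well. Exposure: compounds alone, ≥48 hr, 37 °C.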
# ClpP mod: qHTS Assay for Activators of ClpP; ATP-dependent Clp protease proteolytic subunit (Bacillus subtilis (strain 168)), P80244; purified B. subtilis ClpP, FRET peptide cleavage, 20 min; Potency, µM (titrated, usually from 57.5 µM); 340,000 tested, 1.9% active; AID 651965, 2013; active = well fitted falling curve with a large enough effect; inconclusive = small, poorly fitted or top-dose-only effect; inactive = no such curve, though single readings can be large or run the other way; also: the source files actives as falling curves though it sought activators and does not explain the sign; nearly all actives have a fitted effect of over 65% in size
#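 Buffer: 100 mM Tris/HCl pH8, 100 mM KCl, 0.05% low protease BSA, 2.5% glycerol, 0.01% Tween-20. ClpP 10 microg/mL final; 20 min RT; delta FRET normalized to ADEP and DMSO controls.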
# DT40 TDP1 CPT: DT40-hTDP1 cell growth loss with CPT | chicken DT40 Tdp1-/-;hTDP1 cells + 20 nM CPT, ATP luminescence, 48 h | Potency, µM (highest dose often 46.2 µM), usual class: inhibitors | 420,000 tested, 12% active; also: nearly all actives have a fitted effect of over 55% in size
#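 Chicken DT40 Tdp1-/- cells stably complemented with human TDP1 were seeded at 400 cells/well in medium containing 20 nM camptothecin, exposed to pin-transferred compounds, and grown at 37 °C for at least 48 hr. Viability was read as ATP luminescence.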
# A number is an active result; i = inactive; ? = inconclusive; nt = not tested or not shown; [ ] = remark or other dose. Unless noted, calls follow the shape of the dose curve; as a rule, active = well fitted curve in the direction sought with a large enough effect; inconclusive = small, poorly fitted or top-dose-only effect, or another doubt; inactive = no such curve, though single readings can be large; an effect the other way counts as inactive or inconclusive.
SMILES,TDP1 block,TDP1 cell noCPT,ClpP mod,DT40 TDP1 CPT
O=C(Nc1cccc(-c2ccc(N3CCOCC3)nn2)c1)c1ccc(F)cc1F,i,i,i,i
CCOc1ccc(N(CC(=O)NC2CC3CCC2C3)S(=O)(=O)c2ccc(C)cc2)cc1 (stereo unspecified),i,?,i,16µM
COc1cccc(OC)c1C(=O)NC(=S)Nc1ccc2oc(-c3ccncc3)nc2c1,i,23µM,nt,26µM
O=C(CSc1nnc(SCc2ccccc2)s1)N/N=C/C=C/c1ccccc1[N+](=O)[O-],i,16µM,i,?
CC(=O)Nc1cc2c(c(Cl)c1Cl)-c1ccccc1C2=O,nt,i,i,i
O=C(Cn1ccc2ccccc21)Nc1ccc2c(c1)OCO2,i,i,nt,i
C#CCN(Cc1ccccc1)S(=O)(=O)C=C,i,?,i,25µM
CCCCN1C(=N)N([C@@H](CN2CCC[C@H]2CN2C(N)=NC[C@@H]2Cc2ccccc2)C(C)C)C[C@H]1Cc1ccccc1,i,16µM,i,?
COc1ccccc1-n1cc(-c2ccccc2)[nH]c1=S,nt,?,?,i
Cc1ccc(S(=O)(=O)NCc2ccccc2)cc1C(=O)N(C)Cc1ccccc1F,i,i,16µM,?
Cc1cccc(C)c1Nc1nnc(SCC(=O)c2ccc(Br)s2)s1,i,16µM,i,?
Cc1c(NC(=O)C(=O)/C=C(\O)c2ccc(Br)cc2)c(=O)n(-c2ccccc2)n1C,i,i,i,i
O=C(CCNS(=O)(=O)c1ccc(Cl)cc1)NCCc1ccccc1,nt,?,i,i
Cn1ncc(Cl)c1C(=O)Nc1nc2ccc(Cl)cc2s1,i,23.1µM,i,16.4µM
Cc1oc(-c2ccccc2NC(=O)C2CCC2)nc1CNC(=O)c1cccc(C(F)(F)F)c1,nt,i,nt,i[9.04 µM]
CCOC(=O)Nc1ccc2c(c1)C(=NNC(=S)NC)c1ccccc1-2,nt,3.26µM,i,4.61µM
CCCCCCCc1ccc(C2NC(=S)NC3=C2C(=O)c2ccccc23)cc1 (stereo unspecified),nt,?,i,16µM
CC(C)c1ccccc1-n1c(SCC(=O)N2CCN(c3ccccc3)CC2)nnc1-c1cccnc1,i,23µM,i,16µM
O=C(NC1CCCCC1)C(C1CC1)n1c(=O)c(-c2cc3ccccc3[nH]2)nc2ccccc21 (stereo unspecified),nt,?,i,?
COC(=O)c1ccc(OCCN2C3=NCCN3c3ccccc32)cc1,i,?,i,?
COc1ccc(-c2nc3oc4cc(OC)ccc4c(=O)c3c(=O)n2Cc2ccco2)cc1,i,23µM,i,?
CNC(=O)c1cc(-c2cccs2)on1,nt,?,i,?
CCN(CC)CCn1c(NCc2cccc(OC)c2)nc2ccccc21,i,?,i,?
O=C(c1ccc2c(c1)N(Cc1ccccc1)C(=O)c1ccccc1S2(=O)=O)N1CCN(c2ccccn2)CC1,i,20.6µM,i,?
CCc1ccc2nc(N=C(N)N)nc(C)c2c1,i,7.31µM,i,10.3µM
SMILES,TDP1 block,TDP1 cell noCPT,ClpP mod,DT40 TDP1 CPT
COc1ccc(OCC(=O)N(C)CC2COc3ccccc3O2)cc1 (stereo unspecified),i,?,i,18.4µM
CC(C)C[C@H]1CNC(=S)N1CC1CCCN1C[C@H](CC(C)C)N1C[C@H](CC(C)C)N(CCc2ccccc2)C1=S (stereo partly specified),nt,5.8µM,i,8.2µM
CCOc1ccccc1NC(=S)NCC1CCCO1 (stereo unspecified),i,i,i,i
Cc1ccc(S(=O)(=O)N2CCC(C)CC2)cc1[N+](=O)[O-],i,i,i,i
Cc1nc(-c2ccc(S(=O)(=O)N3CCN(Cc4ccccc4)CC3)s2)cs1,i,9.2µM,i,?
Cc1ccc(S(=O)(=O)NCc2ccccc2)cc1C(=O)N(C)Cc1ccc(F)cc1,i,?,i,?
CCN(CC)C(=O)Cc1cn(C)c2ccccc12,i,i,i,i
COc1cc(-c2noc(-c3ccc(NCc4ccccc4)c([N+](=O)[O-])c3)n2)cc(OC)c1OC,i,?,i,?
COc1ccc(N2CCN(c3oc(/C=C/c4ccc(F)cc4)nc3C#N)CC2)cc1,i,i,i,i
c1c[nH]c(CNc2ncnc3ccc(-c4ccc5c(c4)OCO5)cc23)n1,i,nt,nt,nt
CN(C)CCCNc1oc(/C=C/c2ccccc2)nc1C#N,i,i,i,i
CC(C)c1ccc(NC(=O)CCS(=O)(=O)c2ccc3c(c2)CC(=O)N3C)cc1,i,i,i,?
N#C/C(=C\c1cccnc1)c1ccccn1,nt,i,i,i
O=CNc1ccc(/C=C/c2ccnc3ccccc23)cc1,nt,14µM,?,13µM
Cc1nn(Cc2ccccc2)c(C)c1N,i,i,28µM,i
CCN(CC)S(=O)(=O)c1cc(C(=O)Nc2cc(C)[nH]n2)ccc1Cl,nt,i,i,i
CCOc1ncccc1C(=O)Nc1ccc2nc(C)sc2c1,i,18µM,nt,?
O=C(NCC1CCCO1)C(c1ccncc1)N(Cc1ccc(F)cc1)C(=O)CN1C(=O)c2ccccc2S1(=O)=O (stereo unspecified),i,?,i,i
COc1cccc(NC(=O)N2CCN(c3cccc(C)c3)C(C)C2)c1 (stereo unspecified),i,?,i,?
CC1=C(C(=O)OC2CCCC2)C(c2cccc(Cl)c2Cl)CC(=O)N1 (stereo unspecified),i,23µM,i,?
COc1cccc(CN(C)C(=O)C2CC(=O)N(c3ccc4c(c3)OCCO4)C2)c1 (stereo unspecified),i,?,14µM,?
Cc1cc(=O)c(C(=O)NCCCc2ccncc2)c2n1-c1ccccc1SC(c1cccs1)C2 (stereo unspecified),nt,i,nt,?
Cc1c(F)cccc1NS(=O)(=O)c1ccc2c(c1)c(=O)n(C)c(=O)n2C,i,14.6µM,nt,?
COc1ccc(C2CC(c3ccc(OC)c(OC)c3)=NN2S(C)(=O)=O)cc1 (stereo unspecified),nt,?,i,18.4µM
COc1ccc(OC)c(CN2C(=O)CN(S(C)(=O)=O)CC2(C)C(=O)NC(C)C)c1 (stereo unspecified),nt,i,i,i
CNC(=O)c1ccc2nc(Cc3ccccc3)oc2c1,i,i,i,i
CCOc1ccc(-c2nc(C#N)c(NCCCOC)o2)cc1,i,6.5µM,i,8.2µM

# Source: PubChem
